# Hits are enriched below; roughly 4% of the tested compounds scored in any of these assays.
# Shn3 inh set2: reduction of Shn3 3'UTR firefly luciferase signal, primary screen, Schnurri-3 inhibitor project, cell-based, Clone20 osteoblasts, set 2. Clone20 osteoblast Shn3 3'UTR firefly luciferase, 24 h. inhibition, % at 12.5 µM. actives 0.52% (n = 360,000). AID 588674, 2011;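 active = mean inhibition of at least 75% with every replicate also reaching 75%; inconclusive = mean inhibition at least 75% but some replicate below; inactive = mean inhibition below 75%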
# PAX8 reporter: inhibitors of PAX8-driven TPO luciferase reporter, primary screen, RMG-I cells, single concentration; SteadyGlo, 24 h; inhibition, % at 12.6 µM; actives 1.2% (n = 360,000);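 active = mean replicate inhibition at least 60% with every replicate also reaching 60%; inconclusive = only one of the two criteria is met; inactive = mean below 60% and not all replicates reaching 60%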;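 also: luciferase light reporting Pax8 driven TPO promoter activity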
# Gli-Sufu antag: Gli-Sufu pathway antagonists, primary screen, luciferase luminescence, Sufu-KO-LIGHT cells, uHTS; inhibition, % at 5 µM; Sufu-KO-LIGHT fibroblasts, Gli luciferase reporter luminescence; AID 588413, 2011; actives 0.74% (n = 340,000);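 active = inhibition above about 55%, limit read from the data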
# Mdm2-MdmX inh: inhibitors of human Mdm2-MdmX association, primary screen, cell-based, luminescence, split luciferase, SaOS-2, uHTS. Protein Mdm4 (Homo sapiens) + E3 ubiquitin-protein ligase Mdm2 (Homo sapiens), …. SaOS-2 split-luciferase Mdm2/MdmX complementation. inhibition, % at 8 µM. actives 3% (n = 330,000). AID 485346, 2010;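 active = inhibition of at least 50% at 8 µM in the primary screen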
# Target sequence (O15151 whole entry, looked up): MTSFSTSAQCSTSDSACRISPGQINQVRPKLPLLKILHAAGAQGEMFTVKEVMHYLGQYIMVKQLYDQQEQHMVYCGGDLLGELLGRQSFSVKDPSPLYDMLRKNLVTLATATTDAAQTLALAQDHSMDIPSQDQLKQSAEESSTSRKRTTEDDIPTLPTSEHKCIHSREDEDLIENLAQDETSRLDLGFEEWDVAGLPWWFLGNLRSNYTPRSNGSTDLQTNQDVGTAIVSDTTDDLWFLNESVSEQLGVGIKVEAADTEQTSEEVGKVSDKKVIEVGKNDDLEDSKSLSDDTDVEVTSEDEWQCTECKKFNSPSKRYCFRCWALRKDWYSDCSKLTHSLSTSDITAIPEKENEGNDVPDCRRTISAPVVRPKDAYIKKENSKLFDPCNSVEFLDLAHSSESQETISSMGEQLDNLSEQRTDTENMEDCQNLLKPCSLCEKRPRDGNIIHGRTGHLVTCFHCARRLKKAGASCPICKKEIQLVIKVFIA
# Target sequence (Q00987 whole entry, looked up): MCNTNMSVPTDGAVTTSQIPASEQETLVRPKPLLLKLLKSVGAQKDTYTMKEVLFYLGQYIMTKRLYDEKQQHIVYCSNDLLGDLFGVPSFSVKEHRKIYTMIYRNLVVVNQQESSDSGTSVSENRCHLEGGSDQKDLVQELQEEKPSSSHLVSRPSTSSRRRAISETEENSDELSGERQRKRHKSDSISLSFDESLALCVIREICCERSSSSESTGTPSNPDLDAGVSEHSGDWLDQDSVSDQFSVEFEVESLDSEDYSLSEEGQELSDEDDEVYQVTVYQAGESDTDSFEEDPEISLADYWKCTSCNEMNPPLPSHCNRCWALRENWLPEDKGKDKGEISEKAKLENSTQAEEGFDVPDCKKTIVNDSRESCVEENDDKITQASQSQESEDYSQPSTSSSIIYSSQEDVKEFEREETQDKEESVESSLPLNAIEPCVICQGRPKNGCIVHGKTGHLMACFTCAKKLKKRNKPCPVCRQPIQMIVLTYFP
# Beta apoptosis: inhibitors of cytokine-induced beta cell apoptosis, primary screen, luminescence; INS-1E cytokine-induced death, ATP luminescence, 48 h; percent of positive-control rescue, neutral wells zero; actives 0.8% (n = 300,000); protection from apoptosis, % (test concentration not listed);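 active = Every replicate reaches about 75%, or at least half do and their mean reaches it too, limit read from the data; inconclusive = At least half of replicates reach the limit but their mean does not; inactive = Under half of replicates reach the limit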;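 also: higher means more ATP so stronger rescue from cytokine killing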
# CSC inhib: cancer stem cell viability inhibitors, primary screen, luminescence | inhibition, % at 7.5 µM | cancer stem cell-like cells viability | actives 1.1% (n = 300,000); in the data active = inhibition above about 75%; inconclusive = no clear call, values can overlap the other calls; tested in HMLE shEcad cells
# Mdm2-MdmX conf: Mdm2-MdmX complex disruptors, retested hits, confirmation, luminescence, single concentration | shares compounds with Mdm2-MdmX inh | actives 55% (n = 10,000) | AID 489028, 2010 | inhibition, % at 8 µM | Mdm2-MdmX binding, luminescent assay; in the data active = inhibition above about 40%
# FLuc counter: full-length luciferase signal inhibition, confirmation, counter-screen for Mdm2/MdmX interaction inhibitor project, cell-based, single concentration, SaOS-2; shares compounds with Mdm2-MdmX inh; SaOS-2 full-length luciferase counterscreen, luminescence; inhibition, % at 8 µM; actives 77% (n = 6,200); AID 504607, 2011;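 active = mean inhibition at 8 µM reaching about 37%, which flags the compound as non-specific, limit read from the data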;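 also: p53-null SaOS-2 cells with luciferase driven by a doxycycline-inducible promoter; compound on cells about two nights before reading with doxycycline added after day one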
# Gli antag conf: Gli-SUFU pathway antagonists, confirmation, single concentration, luciferase luminescence, Sufu-KO-LIGHT cells. shares compounds with Gli-Sufu antag. Gli luciferase reporter. inhibition, % at 5 µM. actives 40% (n = 2,500). AID 602428, 2012;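 active = mean inhibition at 5 µM reaching about 45%, limit read from the data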
# SufuKO cytotox: cytotoxicity in Sufu-KO-LIGHT cells, confirmation, cytotoxicity control for Gli-SUFU antagonist project, cell-based, ATP luminescence, single concentration; cytotoxicity, % at 5 µM; actives 32% (n = 2,500); AID 651994, 2013; shares compounds with Gli-Sufu antag;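 active = mean cytotoxicity at 5 µM above about 25%, limit read from the data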;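 also: cells exposed to compound overnight for roughly 16 to 18 hours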
# Wnt3a counter: Wnt3a reporter signal inhibition, confirmation, counter-screen for Gli-SUFU antagonist project, Wnt-LIGHT cells, luminescence, single concentration; actives 20% (n = 2,500); inhibition, % at 6.25 µM; AID 651995, 2013; shares compounds with Gli-Sufu antag; Wnt3a-driven luciferase reporter;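 active = mean inhibition above about 25%, limit read from the data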
# Hits are given with their value; – = inactive; ? = inconclusive; · = no result given; ! = not confirmed by another sample.
SMILES,Shn3 inh set2,PAX8 reporter,Gli-Sufu antag,Mdm2-MdmX inh,Beta apoptosis,CSC inhib,Mdm2-MdmX conf,FLuc counter,Gli antag conf,SufuKO cytotox,Wnt3a counter
Cc1cc(C)nc(S/C=C/C(=O)c2ccc(F)cc2)n1,·,·,·,100.9,–,–,–,·,·,·,·
C[C@@H]1CN([C@@H](C)CO)S(=O)(=O)c2ccc(Br)cc2O[C@H]1CN(C)Cc1ccccc1,·,–,·,·,·,·,·,·,·,·,·
Cc1noc(C)c1NC(=O)N(C)C[C@@H]1OCCCC[C@@H](C)Oc2ccc(NC(=O)NC3CCCCC3)cc2C(=O)N([C@H](C)CO)C[C@H]1C,·,–,·,·,·,·,·,·,·,·,·
Cc1ccc(C)c(SCC(=O)OC/C(O)=C(\C#N)c2nc3ccccc3[nH]2)c1,–,–,–,·,·,·,·,·,·,·,·
CNc1nc(NCc2ccccc2)c2ccccc2n1,–,–,57,66,–,–,–,·,–,–,–
NC(N)=N/N=C/c1ccc(OCc2ccc(Cl)cc2)cc1,–,·,–,98,·,·,–,·,·,·,·
COc1ccc(S(=O)(=O)N(C)C[C@H]2OCCCC[C@@H](C)Oc3ccc(NS(=O)(=O)c4ccc(F)cc4)cc3C(=O)N([C@@H](C)CO)C[C@@H]2C)cc1,·,–,·,·,·,·,·,·,·,·,·
O=C(C[C@H]1CC[C@H](NS(=O)(=O)c2cccc(F)c2)[C@H](CO)O1)NCc1ccc2c(c1)OCO2,·,–,·,·,·,·,·,·,·,·,·
COCCNC(=O)C1CCC(Cn2c(=S)[nH]c3ccccc3c2=O)CC1 (stereo not drawn),–,–,–,–,–,–,·,·,·,·,·
CCc1cc2cccc(C)c2nc1SCC(=O)N1CCN(C(=O)c2ccco2)CC1,–,·,–,–,–,–,·,·,·,·,·
Cc1sc2ncnc(NCc3cccs3)c2c1C,–,–,57,52,101,–,–,·,50,26,–
CCSc1nnc(NC(=O)NC(C)(C(F)(F)F)C(F)(F)F)s1,–,–,–,–,–,–,·,·,·,·,·
CNC[C@H]1Oc2cc(C#CC3CCCCC3)ccc2S(=O)(=O)N([C@H](C)CO)C[C@@H]1C,·,–,·,·,·,·,·,·,·,·,·
C=CCCc1ccc(C#N)c(SCc2c(C(=O)OCC)c3cc(OC(C)=O)c(Br)cc3n2C)n1,89,·,73,66,110,–,89,–,85,43,41
Cc1ccc(OCC(=O)NNC(=S)NC(=O)c2cccs2)c(C)c1,–,–,–,51.5,–,?,–,·,·,·,·
COc1ccc(Cl)cc1NC(=O)CN(C)C(=O)c1sc2ccccc2c1Cl,–,–,–,54,–,·,–,·,·,·,·
Cc1nc2ccccc2n1-c1nc(-c2ccco2)cc(C(F)(F)F)n1,–,·,68,77,131,149,100,–,78,–,77
CC1=CC(C)(C)N(S(=O)(=O)c2ccc(C)cc2)c2cc(C)ccc21,–,·,59,54,–,–,69,122,58,62,–
COc1ccc(NC(=O)c2c(Nc3ccccc3)sc(C(=O)c3ccc(F)cc3)c2N)cc1,–,89,75,62,104,–,–,·,85,35,81
Cc1ccc(Nc2cc(C)nc(NCc3ccccc3)n2)cc1,–,–,–,57,105,?,–,·,–,–,–
FC(F)(F)c1nc(-c2cccs2)ncc1-c1nnnn1-c1ccc(Cl)cc1,86,·,58,69,–,–,–,·,58,39,–
COc1ccccc1NC(=O)c1ccc2c(c1)N(CC#N)C(=O)C(C)(C)O2,–,–,–,–,–,–,·,·,–,–,–
c1ccc2c(Nc3ccc4c(c3)OCCO4)c3c(nc2c1)CCCC3,–,–,–,70,–,–,59,85,–,–,–
COc1ccc2c(c1)C(C)=CC(C)(C)N2S(=O)(=O)c1ccc(C)cc1,–,79,67,63,–,–,67,96,56,58,30
CN1C(=O)c2cc(NC(=O)c3ccc(F)cc3)ccc2OC[C@H]2O[C@H](CC(=O)N3CCOCC3)CC[C@H]21,·,–,·,·,·,·,·,·,·,·,·
SMILES,Shn3 inh set2,PAX8 reporter,Gli-Sufu antag,Mdm2-MdmX inh,Beta apoptosis,CSC inhib,Mdm2-MdmX conf,FLuc counter,Gli antag conf,SufuKO cytotox,Wnt3a counter
CCOc1ccc(Br)cc1C1=CC(=O)C[C@H](c2ccc(OC)cc2)C1,94,–,–,55,–,82,48,48,·,·,·
Cc1cc(Cl)ccc1N=c1ssnc1Cl,–,·,–,–,–,–,·,·,·,·,·
N=c1ccn2c(n1)O[C@H]1[C@H](O)[C@@H](CO)O[C@H]12,–,–,60,61,–,–,64,46,46,–,41
Cc1sc(NC(=O)Cn2[nH]c(=O)c3ccccc3c2=O)nc1-c1ccccc1,–,–,–,56,–,–,–,·,·,·,·
COc1cc(NC(=S)N2CCN(C(c3ccccc3)c3ccccc3)CC2)cc(OC)c1,–,·,–,67.5,–,–,–,·,·,·,·
Cc1nnc(-c2ccccc2)c(=O)n1/N=C/c1c(O)ccc2ccccc12,–,·,91,54,88,–,57,–,·,·,·
O=C(Nc1cccc(-c2csc(Nc3ccc(Cl)cc3)n2)c1)c1ccccc1,–,–,–,–,–,–,·,·,·,·,·
COc1ccccc1N1CCN(C(=O)c2noc(C)c2[N+](=O)[O-])CC1,–,–,–,–,·,·,·,·,·,·,·
CCCCNC(=O)C(c1ccc(OCC(=O)OC)c(C(=O)OC)c1)N(CCOC)C(=O)CCCCCN1C(=O)NC(c2ccc(-c3ccccc3)cc2)C(C(=O)OCc2ccccc2)=C1C (stereo not drawn),·,–,·,100,–,125,66,–,·,·,·
